Source: PubChem BioAssay (NCI)
Values joined by “and” are separate entries in the source; they are usually repeats but may differ in a detail not shown here. Equal entries are not always repeated. Compounds without any hit were thinned out: in the full panel of roughly 83,000, 20% have a hit.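 Cells were grown in 96-well plates and exposed to the test compound at a single concentration for 48 hours; results are reported as percent growth, with values below 10 considered active.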 Active and inactive are the calls of the source.

What was measured:
Assay in all cases: NCI-60 one-dose screen, 48 h (100 = growth as untreated, 0 = no growth, -100 = all killed)
Settings in all cases: 10 µM unless noted
[1] = system: SR leukemia
[2] = system: RPMI-8226 leukemia
[3] = system: OVCAR-8 ovarian
[4] = system: OVCAR-5 ovarian
[5] = system: OVCAR-4 ovarian
[6] = system: SK-OV-3 ovarian
[7] = system: IGROV1 ovarian
[8] = system: OVCAR-3 ovarian
[9] = system: HS 578T breast
[10] = system: NCI/ADR-RES ovarian

SMILES | growth [1] | growth [2] | growth [3] | growth [4] | growth [5] | growth [6] | growth [7] | growth [8] | growth [9] | growth [10]
O=C(CCCOc1ccc(Br)cc1)Nc1ncc(Cc2ccc(F)cc2)s1 | 22.6% (inactive) | 77.6% (inactive) | 91.5% (inactive) | 79.4% (inactive) | 68.7% (inactive) | 81.7% (inactive) | 78.5% (inactive) | 81% (inactive) | 74.3% (inactive) | 73.6% (inactive)
Cc1ccc(-c2nc3nc(-c4ccccc4)nc(N4CCCNCC4)c3o2)cc1 | -49.7% (active) | -55% (active) | -48.4% (active) | -32.4% (active) |  | 79.9% (inactive) | -73.8% (active) | -81.7% (active) | -18.1% (active) | -29.8% (active)
O=C1C(=C(O)c2ccccc2)C(=O)c2ccccc21 | 115% (inactive) | 94.3% (inactive) | 105% (inactive) | 104% (inactive) |  | 101% (inactive) | 106% (inactive) | 109% (inactive) | 120% (inactive) | 108% (inactive)
CCCCCCCCn1ccc2cc(NC(=O)CN3CCN(c4nc(C)cc(N5CCCCC5)n4)CC3)ccc21 | 53.3% (inactive) | 59.9% (inactive) | 90.2% (inactive) | 103% (inactive) |  | 98.8% (inactive) | 73.9% (inactive) | 94.4% (inactive) | 91.5% (inactive) | 85.8% (inactive)
C#CCn1cnc2cnc(Nc3cccc(NC(=O)CCl)c3)nc21 | 1.67% [6.25 µM] (active) | -14.9% [6.25 µM] (active) | 8.6% [6.25 µM] (active) | 14.8% [6.25 µM] (inactive) | 13% [6.25 µM] (inactive) | 15.3% [6.25 µM] (inactive) | -38.1% [6.25 µM] (active) |  | 10.4% [6.25 µM] (inactive) | 2.34% [6.25 µM] (active)
CCOC(=O)CC1CSC(c2cccc(Cl)c2)=N1 (centres undefined) | 92% (inactive) | 104% (inactive) | 102% (inactive) | 113% (inactive) |  | 103% (inactive) | 113% (inactive) | 107% (inactive) | 102% (inactive) | 96.4% (inactive)
Cc1ccccc1SSc1ccccc1C | 65.4% (inactive) | 98.5% (inactive) | 84.1% (inactive) | 75.5% (inactive) |  | 96.9% (inactive) | 84.6% (inactive) | 120% (inactive) | 97.7% (inactive) | 86.4% (inactive)
O=C(N/N=C/c1ccc(O)cc1O)c1cccc(Nc2ccnc(C(F)(F)F)c2)c1 | 21.7% (inactive) | 30.8% (inactive) | 22.7% (inactive) | 47.8% (inactive) |  | 25.1% (inactive) | 34.2% (inactive) | 32% (inactive) | 44.8% (inactive) | 49.6% (inactive)
COc1ccc(CN2CCc3c(Cl)nc(N)nc3C2=O)c(OC)c1 | 3.87% [100 µM] (active) | 12.7% [100 µM] (inactive) | 1.04% [100 µM] (active) | 45.1% [100 µM] (inactive) |  | 8.93% [100 µM] (active) | -37.3% [100 µM] (active) | -22.4% [100 µM] (active) | 49.9% [100 µM] (inactive) | 4.29% [100 µM] (active)
COCCOc1cc2ncnc(N3CCN(S(=O)(=O)c4ccccc4Cl)CC3)c2cc1OCCOC | 22% (inactive) | 82.5% (inactive) | 93.9% (inactive) | 102% (inactive) |  | 104% (inactive) | 89.7% (inactive) | 91.5% (inactive) | 93.5% (inactive) | 66.9% (inactive)
Cc1c(CC(=O)OCCO)cc(-c2ccc(Cl)cc2)n1-c1ccccc1 | 91.2% (inactive) | 72.1% (inactive) | 92.4% (inactive) | 99.6% (inactive) |  | 110% (inactive) | 104% (inactive) |  | 106% (inactive) | 99.5% (inactive)
COc1cc(NC2CCCCC2O)c2nc(-c3ccc(Cl)cc3)ccc2c1 (centres undefined) | -4.63% (active) | 58.3% (inactive) and 34.2% (inactive) | 85.5% (inactive) and 90.1% (inactive) | 107% (inactive) and 94.6% (inactive) |  | 101% (inactive) and 105% (inactive) | 97.2% (inactive) and 96% (inactive) | 88.1% (inactive) and 112% (inactive) | 85.4% (inactive) and 138% (inactive) | 84.5% (inactive)
CN1CCN(C(=O)OCc2nc3c(N4CCOCC4)nc(Cl)nc3n2C)CC1 | -28% (active) | -28.2% (active) | -80.3% (active) | -73.7% (active) |  | 69.9% (inactive) | -95.4% (active) |  | -31.2% (active) | -1.09% (active)
[2H]C([2H])([2H])Oc1cccc(/C=C/C(=O)/C=C(/C=C/c2cccc(OC([2H])([2H])[2H])c2OC([2H])([2H])[2H])OB(F)F)c1OC([2H])([2H])[2H] | 23.3% (inactive) | 46% (inactive) | 20.6% (inactive) | 106% (inactive) |  | 105% (inactive) | 73.3% (inactive) | 39.2% (inactive) | 91.9% (inactive) | 50.6% (inactive)
O=S(=O)(Nc1cc(Sc2cccc3cccnc23)c(O)c2ccccc12)c1ccc(F)cc1 | 4.77% (active) | -12.8% (active) | 5.74% (active) | 38.9% (inactive) |  | 50.8% (inactive) | 1.46% (active) | -87.6% (active) | 50% (inactive) | 3.32% (active)
O=C(NCCCN1CCCCC1)c1ccc(-c2nc3ccc4[nH]ncc4c3c3c2CCCC3)cc1 | -18.3% (active) | 29.9% (inactive) | 62% (inactive) | 94.6% (inactive) |  | 24.9% (inactive) | 29.2% (inactive) | 67.5% (inactive) | 14.4% (inactive) | 85.2% (inactive)
O=C(Nc1ccc2ncsc2c1)c1csc(Nc2ccc3[nH]ncc3c2)n1 | 29.1% (inactive) | 13.6% (inactive) | 45.7% (inactive) | 78.6% (inactive) | 74.8% (inactive) | 52.9% (inactive) | 59.1% (inactive) |  | 37.7% (inactive) | 56.9% (inactive)
CN(Cc1ccccc1)c1nc(Cl)c(C2CC(c3ccc4c(c3)OCO4)=NN2c2cc(Cl)cc(Cl)c2)s1 (centres undefined) | 98.6% (inactive) | 83.7% (inactive) | 105% (inactive) | 106% (inactive) |  | 92.9% (inactive) | 95.3% (inactive) | 103% (inactive) | 96.5% (inactive) | 104% (inactive)
CC[C@]12CN3CCc4c([nH]c5ccccc45)[C@@](C(=O)OC)(c4cc5c(cc4OC)N(C)[C@H]4[C@@](O)(C(=O)OC)[C@H](OC(C)=O)[C@]6(CC)C=CCN7CC[C@]54[C@@H]76)CC(C3)[C@H]1O2 (some centres undefined) | 14.4% (inactive) | 20.5% (inactive) | 7.27% (active) | 49% (inactive) | 28% (inactive) | 22.1% (inactive) |  | -60.4% (active) | -25.1% (active) | 82% (inactive)
O=C(O)C1C2CCC1C(O)C2 (centres undefined) | 96.2% (inactive) and 88.2% (inactive) | 104% (inactive) and 90.5% (inactive) | 100% (inactive) and 98.1% (inactive) | 96.5% (inactive) and 96.2% (inactive) |  | 105% (inactive) and 98.8% (inactive) | 124% (inactive) and 112% (inactive) | 108% (inactive) and 96.9% (inactive) | 110% (inactive) and 109% (inactive) | 96.7% (inactive) and 98.2% (inactive)
OB(O)c1ccsc1-c1nc2ccc3[nH]ncc3c2c2c1CCCC2 | 14.1% (inactive) | 60.3% (inactive) | 66.2% (inactive) | 92.1% (inactive) |  | 15.3% (inactive) | 32.6% (inactive) | 85.2% (inactive) | 32.9% (inactive) | 75.6% (inactive)
Nc1ncnc2c1C(c1ccc([N+](=O)[O-])cc1)c1sc3c(F)cccc3c1O2 (centres undefined) | 94.3% (inactive) | 103% (inactive) | 102% (inactive) | 85.9% (inactive) |  | 109% (inactive) | 85.6% (inactive) | 110% (inactive) | 89.2% (inactive) | 101% (inactive)
O=c1c2c([nH]c3ccccc13)CCCC2 | 87.9% (inactive) and 10.9% (inactive) | 87.2% (inactive) and 38.6% (inactive) | 99.8% (inactive) and 40.5% (inactive) | 91.3% (inactive) and 78.2% (inactive) |  | 104% (inactive) and 44.2% (inactive) | 111% (inactive) and 44.1% (inactive) | 118% (inactive) and -8.45% (active) | 98.2% (inactive) and 72.4% (inactive) | 104% (inactive) and 22.2% (inactive)
NS(=O)(=O)OCC1OC(n2cnc3cncnc32)C(O)C1O (centres undefined) | 2.84% [0.1 µM] (active) and 3.32% [0.1 µM] (active) | 25.1% [0.1 µM] (inactive) | 1.63% [0.1 µM] (active) and 1.09% [0.1 µM] (active) | 24.4% [0.1 µM] (inactive) and 6.91% [0.1 µM] (active) |  | 18.5% [0.1 µM] (inactive) and 21.6% [0.1 µM] (inactive) | 18% [0.1 µM] (inactive) and 48.5% [0.1 µM] (inactive) | 38.6% [0.1 µM] (inactive) and 28.1% [0.1 µM] (inactive) | 55.8% [0.1 µM] (inactive) | -5.79% [0.1 µM] (active) and 4.02% [0.1 µM] (active)
O=C1/C(=C/c2ccccc2[N+](=O)[O-])Cc2ccccc21 | 3.7% (active) and 11.5% (inactive) | -5.97% (active) and 3.37% (active) | 0.344% (active) and 59.9% (inactive) | -1.63% (active) and 12.7% (inactive) |  | 70.4% (inactive) and 95.2% (inactive) | -10.6% (active) and 17.3% (inactive) | -23.8% (active) and -50.2% (active) | 32.3% (inactive) and 71.2% (inactive) | -47.5% (active)
